Experiment [1] in a line: qHTS assay for small molecule agonists of the p53 signaling pathway (AID 651631; calls by dose curve; further: nearly all actives have a fitted effect of over 15% in size). The method, boiled down:
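Stably transfected HCT-116 cells (beta-lactamase behind p53 response elements) get compounds after a 5 h settling period; 16 h later at 37 °C, FRET substrate is loaded and fluorescence read after 2 h.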
On the technique in general: qHTS replaces the single test concentration by a dilution series.

Experiment [2] can be described thus: qHTS assay for small molecules that induce genotoxicity in human embryonic kidney cells expressing luciferase-tagged ATAD5 - cell viability (AID 651634; calls by dose curve; further: nearly all actives have a fitted effect of over 25% in size; further: potency means the concentration at half of the fitted maximal effect). The method, boiled down:
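Cells (HEK293T, luciferase-tagged ATAD5) are seeded at 2,000 per well, dosed with compound or DMSO vehicle, and incubated 15.5 hr at 37C and 5% CO2. CellTiter-Fluor is added for 30 min before fluorescence is measured.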

Experiment [3] is described as follows: qHTS assay to test for compound auto fluorescence at 590 nm (red) in HepG2 cells (AID 720674). The method, boiled down: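 Rose Bengal sodium served as the red fluorophore standard. HepG2 monolayers (overnight attachment, MEM with 10% FBS) were exposed to test compounds for 1 hr at 37 C and read at Ex 540/Em 590 nm.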
Experiment [4] can be described thus: qHTS assay to test for compound auto fluorescence at 535 nm (green) in HEK293 cells (AID 720680).
A short description of experiment [5]: qHTS assay to test for compound auto fluorescence at 590 nm (red) in HEK293 cell free culture (AID 720683). The method, boiled down:
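Tox21 10K library compounds were pinned into cell-free DMEM with 10% FBS and fluorescence was read at excitation 540 nm. Activity is expressed as Rose Bengal sodium equivalency.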

A short description of experiment [6]: qHTS assay to identify small molecule antagonists of the glucocorticoid receptor (GR) signaling pathway - cell viability counter screen (AID 720693). Further: nearly all actives have a fitted effect of over 55% in size. Further: potency means the concentration at half of the fitted maximal effect.
Experiment [7] can be described thus: qHTS assay for identifying genotoxic compounds that show differential cytotoxicity against isogenic chicken DT40 cell lines with known DNA damage response pathways - Rev3 mutant cell line (AID 743014). Further: nearly all actives have a fitted effect of over 55% in size. Further: potency means the concentration at half of the fitted maximal effect.
Experiment [8] can be described thus: qHTS assay to identify small molecule antagonists of the thyroid receptor (TR) signaling pathway - cell viability counter screen (AID 743064). Further: nearly all actives have a fitted effect of over 50% in size. Further: potency means the concentration at half of the fitted maximal effect. The method, boiled down: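 Counter screen for cytotoxicity: compound plus T3 (1 nM final) on GH3.TRE-Luc cells, 23.5 h at 37 °C, then fluorescence viability readout with CellTiter-Fluor.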
Experiment [9] can be described thus: qHTS assay to identify small molecule antagonists of the thyroid receptor (TR) signaling pathway (AID 743065). Further: nearly all actives have a fitted effect of over 55% in size. Further: potency means the concentration at half of the fitted maximal effect. The method, boiled down: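 GH3.TRE-Luc rat pituitary cells carrying two TR response elements driving luciferase were plated for 4 h, given compound plus 1 nM T3 (final), and incubated 23.5 h at 37 C. ONE-Glo luminescence measured reporter inhibition; CellTiter-Fluor fluorescence tracked cytotoxicity.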

Experiment [10] relates to thyroid hormone receptor (rat, GH3 cells). The experiment in a line: qHTS assay to identify small molecule agonists of the thyroid receptor (TR) signaling pathway (AID 743066; calls by dose curve).
Experiment [11] concerns the target Estrogen receptor (Homo sapiens) (UniProt P03372). Description: qHTS assay to identify small molecule agonists of the estrogen receptor alpha (ER-alpha) signaling pathway (AID 743075; calls by dose curve;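 further: HEK293 GripTite cells with ER-alpha and UAS-driven beta-lactamase reporter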; further: potency means the concentration at half of the fitted maximal effect).
The target is the same in experiment [12]. Description: qHTS assay to identify small molecule agonists of the estrogen receptor alpha (ER-alpha) signaling pathway using the BG1 cell line (AID 743079). Further: nearly all actives have a fitted effect of over 20% in size. Further: potency means the concentration at half of the fitted maximal effect.
Experiment [13] is described as follows: qHTS assay to identify small molecule antagonists of the estrogen receptor alpha (ER-alpha) signaling pathway using the BG1 cell line (AID 743080; calls by dose curve;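 further: BG1 cells stimulated with 17beta-estradiol alongside compound; series mostly up to about 70 µM; nearly all actives have a fitted effect of over 25% in size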). The method, boiled down: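 Readout is ONE-Glo luminescence, taken 30 min at room temperature after reagent addition, preceded by a CellTiter-Fluor viability read; BG1-Luc-4E2 cells had received compound and 17beta-estradiol for 21.5 h at 37 C.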

Experiment [14] can be described thus: qHTS assay to identify small molecule that activate the aryl hydrocarbon receptor (AhR) signaling pathway - cell viability counter screen (AID 743086). Further: nearly all actives have a fitted effect of over 45% in size. Further: potency means the concentration at half of the fitted maximal effect. The method, boiled down:
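HepG2-AhR-luc (HG2L7.5c1) cells, 4000/well, were preincubated 5 h at 37C, exposed to compound in qHTS format for 24 hr at 37C, then given CellTiter-Fluor for 30 min; viability was read as fluorescence in the reporter wells.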

The target in experiment [15] is Peroxisome proliferator-activated receptor gamma (Homo sapiens) (UniProt P37231). The experiment in a line: qHTS assay to identify small molecule agonists of the peroxisome proliferator-activated receptor gamma (PPARg) signaling pathway (AID 743094; active means well fitted activation curve with a large enough effect in the signal ratio in the repeat runs, not every such curve was filed as active; inconclusive means weak or mixed curves, or effect the other way; inactive means no such curve, though single readings can be large or run the other way; the % refers to the signal ratio). The method, boiled down:
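Cells from the PPARg UAS-bla HEK293H line are plated and incubated 5 h at 37C. Compounds in DMSO are pinned in and left 17 h at 37C. LiveBLAzer B/G substrate is then added for 1 h at room temperature before fluorescence is measured.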

For experiment [16], the target named is Glucocorticoid receptor (Homo sapiens) (UniProt P04150). The experiment in a line: qHTS assay to identify small molecule antagonists of the glucocorticoid receptor (GR) signaling pathway (AID 720692; active means well fitted inhibition curve with a large enough effect in the signal ratio in the repeat runs, not every such curve was filed as active; inconclusive means weak or mixed curves, or effect the other way; inactive means no such curve, though single readings can be large or run the other way; the % refers to the signal ratio). The method, boiled down:
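Antagonism was scored as loss of dexamethasone-driven (5 nM final) reporter signal in HeLa cells bearing a glucocorticoid response element–beta-lactamase construct, after 18 h compound exposure at 37 C and 2 h FRET substrate loading.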

The nature of experiment [17]: qHTS assay for small molecule disruptors of the mitochondrial membrane potential (AID 720635). Further: potency means the concentration at half of the fitted maximal effect. The method, boiled down:
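HepG2 cells (2,000/well) attached overnight at 37C, then took compound for 1 hr at 37C, 5% CO2. Mito-MPS dye was added for 30 min; fluorescence was read at 490/535 nm (monomers) and 540/590 nm (aggregates).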

Experiment [18] can be described thus: qHTS assay to identify small molecule phospholipidosis (PLD) inducers (AID 1259344; active means well fitted curve in the direction sought with a large enough effect; inconclusive means small, poorly fitted or top-dose-only effect, or another doubt; inactive means no such curve, though single readings can be large; an effect the other way counts as inactive or inconclusive). The method, boiled down:
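Cells (HepG2, 900 per well) attach for 4 h, receive LipidTOX Red and compound together, incubate 24 h at 37 C, are fixed 30 min with paraformaldehyde/Hoechst, then imaged at one site per well.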

A short description of experiment [19]: qHTS assay to identify small molecule antagonists of the estrogen receptor alpha (ER-alpha) signaling pathway using the BG1 cell line - cell viability counter screen (AID 743081).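 Further: compound given together with 17beta-estradiol as the ER stimulus; series mostly up to about 70 µM; nearly all actives have a fitted effect of over 45% in size.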
Experiment [20] addresses Glucocorticoid receptor (Homo sapiens) (UniProt P04150). Description: qHTS assay to identify small molecule agonists of the glucocorticoid receptor (GR) signaling pathway (AID 720691; active means well fitted activation curve with a large enough effect in the signal ratio in the repeat runs, not every such curve was filed as active; inconclusive means weak or mixed curves, or effect the other way; inactive means no such curve, though single readings can be large or run the other way; the % refers to the signal ratio). The method, boiled down: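 Steps: seed GR-bla HeLa cells, incubate 4 h at 37 C/5% CO2; pin-transfer DMSO-dissolved compounds; incubate 18 h at 37 C; add LiveBLAzer B/G FRET substrate; after 2 h at room temperature, measure fluorescence.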

Values without a mark were called inactive. Calls of active or inactive are those of the source. Unless noted, the call rests on the fitted dose curve; in most records, active means well fitted curve in the direction sought with a large enough effect in the repeat runs; inconclusive means weak or mixed curves; inactive means no such curve, though single readings can be large; an effect the other way counts as inactive or inconclusive.

Chain of Estrogen receptor (Homo sapiens) (P03372 whole entry, looked up): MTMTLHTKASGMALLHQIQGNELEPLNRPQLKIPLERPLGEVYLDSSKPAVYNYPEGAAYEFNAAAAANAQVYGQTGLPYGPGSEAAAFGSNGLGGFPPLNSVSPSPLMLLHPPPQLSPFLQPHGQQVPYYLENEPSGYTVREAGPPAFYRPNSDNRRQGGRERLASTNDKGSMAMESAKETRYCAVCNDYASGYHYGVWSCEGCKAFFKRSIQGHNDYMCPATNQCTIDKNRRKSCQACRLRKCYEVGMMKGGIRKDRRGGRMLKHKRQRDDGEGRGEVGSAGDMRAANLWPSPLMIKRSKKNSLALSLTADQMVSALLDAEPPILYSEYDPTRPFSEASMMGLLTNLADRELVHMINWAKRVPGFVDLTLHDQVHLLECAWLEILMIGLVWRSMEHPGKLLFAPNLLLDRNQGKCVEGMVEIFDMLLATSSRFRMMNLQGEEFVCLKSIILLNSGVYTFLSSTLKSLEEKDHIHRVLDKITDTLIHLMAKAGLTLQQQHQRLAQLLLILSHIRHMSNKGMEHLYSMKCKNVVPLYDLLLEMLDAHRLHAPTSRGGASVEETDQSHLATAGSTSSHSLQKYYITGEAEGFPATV
Chain of Glucocorticoid receptor (Homo sapiens) (P04150 whole entry, looked up): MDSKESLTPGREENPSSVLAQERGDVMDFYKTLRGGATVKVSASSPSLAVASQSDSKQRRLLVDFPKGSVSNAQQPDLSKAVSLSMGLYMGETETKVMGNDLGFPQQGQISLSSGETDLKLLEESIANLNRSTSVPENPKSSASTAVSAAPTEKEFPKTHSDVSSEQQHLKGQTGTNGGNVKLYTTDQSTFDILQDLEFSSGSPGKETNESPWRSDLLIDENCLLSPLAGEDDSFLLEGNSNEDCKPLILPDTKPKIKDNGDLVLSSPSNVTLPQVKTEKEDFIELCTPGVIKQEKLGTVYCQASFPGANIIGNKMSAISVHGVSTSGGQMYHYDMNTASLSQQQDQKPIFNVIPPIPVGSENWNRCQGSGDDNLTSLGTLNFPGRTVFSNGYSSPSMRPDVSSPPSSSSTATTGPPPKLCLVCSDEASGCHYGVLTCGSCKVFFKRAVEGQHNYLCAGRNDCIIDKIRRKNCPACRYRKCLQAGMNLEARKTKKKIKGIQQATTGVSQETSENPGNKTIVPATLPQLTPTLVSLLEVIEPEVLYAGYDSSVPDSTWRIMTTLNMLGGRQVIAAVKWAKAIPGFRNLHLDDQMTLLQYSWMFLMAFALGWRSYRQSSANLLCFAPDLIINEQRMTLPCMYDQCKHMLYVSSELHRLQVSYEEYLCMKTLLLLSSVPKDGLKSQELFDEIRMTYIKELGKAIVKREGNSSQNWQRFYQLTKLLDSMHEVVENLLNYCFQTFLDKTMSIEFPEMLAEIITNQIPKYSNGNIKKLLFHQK
Chain of Peroxisome proliferator-activated receptor gamma (Homo sapiens) (P37231 whole entry, looked up): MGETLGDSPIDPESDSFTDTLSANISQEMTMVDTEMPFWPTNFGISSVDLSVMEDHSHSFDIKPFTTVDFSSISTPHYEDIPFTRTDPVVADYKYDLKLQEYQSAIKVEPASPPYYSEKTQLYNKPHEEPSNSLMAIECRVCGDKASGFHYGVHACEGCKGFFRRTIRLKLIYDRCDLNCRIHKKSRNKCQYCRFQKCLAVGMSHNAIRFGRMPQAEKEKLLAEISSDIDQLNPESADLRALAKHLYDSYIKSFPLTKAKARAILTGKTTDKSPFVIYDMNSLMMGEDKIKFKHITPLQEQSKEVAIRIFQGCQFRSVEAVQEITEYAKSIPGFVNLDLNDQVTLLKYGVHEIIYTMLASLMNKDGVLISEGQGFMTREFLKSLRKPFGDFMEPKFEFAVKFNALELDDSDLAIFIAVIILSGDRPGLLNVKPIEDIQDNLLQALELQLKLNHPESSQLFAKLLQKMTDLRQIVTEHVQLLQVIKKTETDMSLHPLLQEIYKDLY

Regarding `CCC(C)(S(=O)(=O)CC)S(=O)(=O)CC`, the Potency entry in [1], in experiment [2], in experiment [4], in experiment [6], in experiment [7] and in experiment [8] was “inactive” in each case. For the same molecule, the Potency entry in experiment [9], in experiment [10], in experiment [11], in experiment [12], in experiment [13] and in experiment [14] was “inactive” in each case. In experiment [15], the Potency result was “inactive”. For the same molecule, the call in experiment [3] and in experiment [5] was inactive.

Consider `COc1cc([C@@H]2c3cc4c(cc3[C@H](O)[C@H]3COC(=O)[C@H]23)OCO4)cc(OC)c1OC`, for which the Potency entry in [1] is “inactive”.

On to `C[N+](C)(C)CCCCCCCCCC[N+](C)(C)C`, for which the Potency result in [16] is “inactive”.

Turning to `COC(=O)[C@]12CCC(C)(C)C[C@H]1[C@H]1C(=O)C=C3[C@@]4(C)C=C(C#N)C(=O)C(C)(C)[C@@H]4CC[C@@]3(C)[C@]1(C)CC2`, the Potency in [17] was 3.76 µM (active); in experiment [6], 1.07 µM (active); in [8] it was 1.68 µM (active); in experiment [9], 0.473 µM (active); in experiment [11], 3.01 µM [inconclusive] (active); in [14], 3.76 µM (active). Besides, the call in experiment [3] and in [5] was inactive. Also, the Potency result in experiment [4] and in experiment [18] was “inactive” throughout.

As to `C[C@]12C=CC(=O)C=C1CC[C@@H]1[C@@H]2CC[C@]2(C)OC(=O)CC[C@@H]12`, the Potency result in experiment [1], in experiment [2], in experiment [17], in experiment [6], in experiment [7] and in experiment [9] was “inactive” in each case. Also, the Potency entry in [10], in experiment [13], in experiment [19], in [14] and in experiment [15] was “inactive” throughout. Besides, the molecule was called inactive in experiment [3] and in [5]. For the same molecule, the Potency in experiment [11] was 21.3 µM [inconclusive] (active); in experiment [12], 5.31 µM (active).

For the molecule `C[C@H]1CC[C@]2(NC1)O[C@H]1C[C@H]3[C@@H]4CC[C@H]5C[C@@H](O)CC[C@]5(C)[C@H]4CC[C@]3(C)[C@H]1[C@@H]2C`, the Potency result in experiment [1], in [4], in experiment [6], in [7], in experiment [10] and in experiment [11] was “inactive” in each case. In addition, the Potency entry in experiment [12], in experiment [13], in experiment [19], in experiment [14] and in experiment [15] was “inactive” each time. Also, the result in [5] was inactive. Besides, the Potency in experiment [9] is 26.6 µM (active).

On to `C[C@H]1CC[C@]2(NC1)O[C@H]1C[C@H]3[C@@H]4CC[C@H]5C[C@@H](O[C@@H]6O[C@H](CO)[C@H](O[C@@H]7O[C@H](CO)[C@@H](O)[C@H](O[C@@H]8OC[C@@H](O)[C@H](O)[C@H]8O)[C@H]7O[C@@H]7O[C@H](CO)[C@@H](O)[C@H](O)[C@H]7O)[C@H](O)[C@H]6O)CC[C@]5(C)[C@H]4CC[C@]3(C)[C@H]1[C@@H]2C`, for which the Potency was 7.5 µM (active) in experiment [2]; 1.97 µM (active) in experiment [17]; 2.39 µM (active) in [6]; 2.37 µM (active) in [7]; 2.37 µM (active) in [8]; 2.37 µM (active) in experiment [9]. Moreover, the Potency in experiment [11] is 9.52 µM [inconclusive] (active). Further, the Potency entry in [4] is “inactive”. In experiment [5], the result was inactive.

With `CN1[C@@H]2CC[C@H]1CC(OC1c3ccccc3CCc3ccccc31)C2` (stereo partly drawn), the result in experiment [3] and in [5] was inactive. The Potency entry in experiment [20], in [16], in [6], in [10], in experiment [11] and in experiment [12] was “inactive” each time. Further, the Potency result in experiment [13], in experiment [19], in experiment [14] and in [15] was “inactive” in each case. Further, the values for the Potency in [7], in [8] and in experiment [9] were 10.1 µM (active), 2.85 µM (active) and 5.07 µM (active), respectively.

As to `F/C(COc1ccc2c(c1)[nH]c1ccccc12)=C1/CN2CCC1CC2`, the Potency entry in [2], in experiment [20], in experiment [6], in [11] and in experiment [12] was “inactive” throughout. Besides, the Potency in [7] was 8.41 µM (active); in [8], 7.5 µM (active); in experiment [9], 8.41 µM (active); in experiment [14], 21.1 µM (active).

These data come from PubChem BioAssay (Tox21).
